Z-score data for 15 compounds are collected here from PubChem BioAssay.

Activity calls are given as the source filed them.

Experiment [1] can be described thus: A549 cell viability effects, profiling panel, calcein-AM fluorescence, 48 h, basal (AID 1162). To be noted: higher = more signal.
Experiment [2] in a line: adipocyte viability effects, profiling panel, cell-based, 3T3-L1 adipocytes, calcein-AM fluorescence, 48 h, basal (AID 1163). To be noted: 3T3-L1 adipocytes viability, higher = more signal.
Experiment [3] is described as follows: HepG2 cell viability effects, profiling panel, calcein-AM fluorescence, 48 h, basal (AID 1164). The conditions noted are these: higher = more signal.
The nature of experiment [4]: MM1S cell viability effects, profiling panel, calcein-AM fluorescence, 48 h, basal (AID 1165).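 Note: viability of MM1S multiple myeloma cells under basal unstimulated conditions.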 The conditions noted are these: higher = more signal.
Experiment [5] is described as follows: basal RPMI8226 viability, no added stimulus, profiling panel, cell-based, calcein-AM fluorescence, 48 h, PK04 Diversity Set (AID 1166).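 Note: cells grown under basal conditions without added stimulus.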 The conditions noted are these: RPMI8226 myeloma viability, higher = more signal.
The nature of experiment [6]: basal HepG2 mitochondrial membrane potential changes, profiling panel, cell-based, JC-1 fluorescence, 24 h, 100 nL compound (AID 1167). To be noted: higher = more signal.
A short description of experiment [7]: basal 3T3-L1 adipocyte mitochondrial potential changes, profiling panel, cell-based, JC-1 fluorescence, 3T3-L1 adipocytes, 24 h, 100 nL compound (AID 1168). To be noted: JC-1 mitochondrial fluorescence, higher = more signal, called active from +8 up or from −8 down.
Experiment [8] in a line: basal RPMI8226 mitochondrial membrane potential changes, profiling panel, cell-based, JC-1 fluorescence, 24 h, 100 nL compound (AID 1169). The conditions noted are these: RPMI8226 myeloma, JC-1 mitochondrial potential fluorescence, higher = more signal.
The nature of experiment [9]: basal MM1S mitochondrial membrane potential changes, profiling panel, cell-based, JC-1 fluorescence, 24 h, 100 nL compound (AID 1170). The conditions noted are these: higher = more signal.
Experiment [10] can be described thus: A549 lung cancer cell viability effects, profiling panel, resazurin fluorescence, 24 h, PK04 Diversity Set (AID 1171). The conditions noted are these: higher = more signal, called active from +8 up or from −8 down.
Note: test concentration not given here.

With `COc1ccccc1CN1C(=O)c2ccccc2[C@@]2(Cc3ccccc3N(C3CC3)C2=O)[C@@H]1c1ccc(CO)cc1`, the z-score in experiment [1] is 0.0264; in [2] it was 0.358; in experiment [3], 0.43; in experiment [4], -1.6; in [5], -0.96; in [6], -0.774. Moreover, the z-score in [7] is -0.607 (inactive); in experiment [8], 0.213; in experiment [9], 0.361; in experiment [10] it was 0.375 (inactive).

In the case of `CCC[C@@H]1C[C@@]1(CCC)[C@@H](NC(=O)c1cccs1)c1ccc(Cl)cc1`, the z-score is -0.162 in [1]; -0.608 in experiment [2]; -0.892 in experiment [3]; -2.77 in experiment [4]; -4.78 in [5]; -0.52 in [6]. Besides, the z-score was 0.028 (inactive) in experiment [7], -0.000314 in [8], -0.386 in [9] and 4.94 (inactive) in experiment [10].

Regarding `Cc1ccc(S[C@]2(C(=O)NCc3ccccc3)CC(=O)N(C3Cc4ccccc4C3)[C@@H]2c2ccc(CO)cc2I)cc1`, the z-score was 1.38 in [1]; -0.196 in experiment [2]; 1.54 in experiment [3]; -2.33 in [4]; -1.52 in experiment [5]; 0.353 in experiment [6]. The z-score was 0.698 (inactive) in experiment [7], -0.686 in experiment [8], -0.972 in experiment [9] and -0.862 (inactive) in experiment [10].

Take `C=CCC(OC(C)=O)[C@@H]1[C@@H](N(Cc2ccc(-c3ccccc3)cc2)C(=O)c2cccc3ccccc23)c2cc(OCCCO)ccc2N1C(=O)c1ccc2ccccc2n1` (stereo not given in full): the z-score in experiment [1] was 0.479; in [2] it was 0.522; in experiment [3], 0.833; in experiment [4] it was -0.318; in experiment [5] it was 0.116; in experiment [6], 3.07. Moreover, the z-score is 0.0656 (inactive) in experiment [7], -0.0127 in experiment [8], 0.506 in experiment [9] and 0.131 (inactive) in experiment [10].

Turning to `O=C1c2ccccc2[C@](Cc2ccccc2I)(C(=O)NCC(F)(F)F)[C@H](c2ccc(CO)cc2)N1Cc1ccccc1`, the z-score in experiment [1] was 0.535; in experiment [2], 0.489; in [3], 0.43; in [4], -0.441; in experiment [5], -1.67; in [6] it was -0.0706. The z-score in experiment [7] is -0.0813 (inactive); in experiment [8], -0.332; in experiment [9], -0.645; in [10], 1.1 (inactive).

Consider `C=C(/C(=C/C[C@@H](OC(C)=O)c1ccccc1OCCO)c1cnc2ccccc2c1)C(C)C`, for which the z-score is -0.0635 in [1]; 2.39 in experiment [2]; -0.795 in [3]; -2.36 in experiment [4]; -1.45 in experiment [5]; 0.517 in experiment [6]. Besides, the z-score was -1.27 (inactive) in [7], -0.0844 in experiment [8], 1.74 in experiment [9] and -0.945 (inactive) in [10].

For `O=C1C2C=CC(C(O)c3cccc4ccccc34)N(Nc3ccccc3)C2C(=O)N1c1ccccc1` (stereo not given), the z-score in experiment [1] was 0.112; in experiment [2] it was -1.54; in experiment [3], 0.22; in experiment [4], -0.624; in [5], -1.52; in [6], -1.09. Moreover, the z-score in [7] is -0.209 (inactive); in [8], -0.408; in [9] it was -0.318; in experiment [10] it was -0.854 (inactive).

With `[N-]=[N+]=NCc1ccccc1C[C@@]1(C(=O)NCCN2CCOCC2)N=C(c2ccc(OCCCO)cc2)O[C@@H]1c1ccccc1CN=[N+]=[N-]`, the z-score in experiment [1] was -0.628; in experiment [2], 0.671; in experiment [3], -0.399; in [4] it was -2.59; in [5], -2.77; in [6], 0.787. Besides, the z-score is 0.0123 (inactive) in experiment [7], -1.06 in experiment [8], -0.797 in experiment [9] and -1.13 (inactive) in [10].

For `CC1=C2[C@@H](CCc3ccccc3)OB(O)C[C@@H]2[C@@H]2C(=O)C=CC(=O)[C@@H]2C1`, the z-score is -0.223 in experiment [1]; 0.36 in experiment [2]; -0.63 in [3]; -3.38 in experiment [4]; -3.64 in [5]; -3.63 in [6]. For the same compound, the z-score in [7] was -1.5 (inactive); in [8], -1.12; in [9], -2.78; in [10] it was -0.247 (inactive).

Regarding `C=C(/C(=C/C[C@@H](OC(=O)c1ccncc1)c1cccc(OCCO)c1)c1cc(C(=O)OC)ccc1OC)C(C)C`, the z-score is 1.49 in [1]; 0.358 in experiment [2]; 1.21 in [3]; -2.98 in [4]; -2.77 in experiment [5]; 2.71 in experiment [6]. Further, the z-score in experiment [7] is 0.544 (inactive); in experiment [8], -0.303; in [9], -1.02; in experiment [10], 0.804 (inactive).

Take `O=C1OCC=C[C@H]2OC34C=CCN(CCN5CCOCC5)C(=O)[C@H]3N(CCCCCO)C(=O)[C@@H]4[C@@H]12` (stereo not given in full): the z-score in [1] is 0.348; in experiment [2] it was 0.277; in [3], -0.36; in [4], 0.148; in [5], 0.182; in experiment [6] it was -0.539. Besides, the z-score is 0.379 (inactive) in experiment [7], 0.205 in [8], 0.802 in [9] and -0.536 (inactive) in experiment [10].

`O=C1CSC(c2cccc([N+](=O)[O-])c2)N1c1ccccc1` (stereo not given): the z-score in [1] is -0.295; in experiment [2] it was -0.23; in [3] it was 1.71; in [4], 1.31; in experiment [5], -0.566; in experiment [6] it was 1.04. The z-score is 1.05 (inactive) in [7], 0.0369 in [8], -0.779 in experiment [9] and -0.292 (inactive) in experiment [10].

With `Cc1cc(C)c(C(O)C2C=CC3C(=O)N(c4ccccc4)C(=O)C3N2Nc2ccc([N+](=O)[O-])cc2)c(C)c1` (stereo not given), the z-score is -0.308 in [1]; 1.09 in [2]; -0.0308 in experiment [3]; -0.86 in experiment [4]; -0.662 in experiment [5]; -1.95 in experiment [6]. In addition, the z-score was -3.61 (inactive) in experiment [7], -0.367 in experiment [8], -1.04 in [9] and 0.634 (inactive) in experiment [10].

On to `CC1CC/C=C\[C@H]2OC34C=CCN(c5ccc(Cl)cc5)C(=O)[C@H]3N(C(CO)C(C)C)C(=O)[C@]4(C)C2C(=O)O1` (stereo not given in full), for which the z-score in experiment [1] was 0.109; in [2], -1.06; in [3], 0.453; in experiment [4], 0.955; in experiment [5] it was -0.105; in experiment [6], -0.174. Also, the z-score in [7] is -0.21 (inactive); in experiment [8] it was -0.362; in [9], 0.00224; in experiment [10], -0.392 (inactive).

For `O=C1N(Cc2ccccc2)c2ccccc2[C@H]2OC(c3ccc(OCCCO)cc3)=N[C@@]12CCS(=O)(=O)c1ccccc1`, the z-score is -0.737 in experiment [1]; 0.899 in experiment [2]; -0.117 in [3]; -0.641 in [4]; -1.43 in experiment [5]; 0.291 in experiment [6]. Besides, the z-score is 0.605 (inactive) in [7], -0.497 in experiment [8], -0.0454 in experiment [9] and -0.725 (inactive) in experiment [10].
